ssDAF12 agonist: activates DAF-12 receptor from parasite S. stercoralis | HEK293 ssDAF-12/GRIP1 lit1-tk-luc reporter, luminescence; % of 3 µM dafachronic acid response | activation, % at 6.8 µM | 370,000 tested, 1% active;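 active = activation above the mean over all tested compounds plus 3 SD, cut at about 0.9% in these data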
DAX1 inh-1: inhibitors of human orphan nuclear receptor DAX1 (NR0B1); inhibition, % at 6.75 µM; P51843; 340,000 tested, 0.99% active; HEK293 Gal4-DAX1 luciferase reporter, luminescence;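 active = inhibition above the mean over all tested compounds plus 3 SD, cut at about 4.2% in these data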;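 also: inhibition shows as a rise in luminescence from relieved DAX1 repression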
Target sequence (P51843 207-470 limits assumed): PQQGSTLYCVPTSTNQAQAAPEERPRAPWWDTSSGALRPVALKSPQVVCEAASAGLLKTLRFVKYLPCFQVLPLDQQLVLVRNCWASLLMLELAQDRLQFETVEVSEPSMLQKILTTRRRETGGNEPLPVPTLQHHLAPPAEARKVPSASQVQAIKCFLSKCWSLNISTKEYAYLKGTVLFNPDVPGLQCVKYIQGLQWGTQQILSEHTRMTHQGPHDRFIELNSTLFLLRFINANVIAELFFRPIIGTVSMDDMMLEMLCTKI
hcDAF-12 act: activators of H. contortus DAF-12 nuclear receptor; HEK293 hcDAF-12 lit1-tk-luc reporter, luminescence; 0% DMSO, 100% Δ7-dafachronic acid; activation, % at 6.8 µM; 370,000 tested, 1.4% active; AID 652067;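 active = activation above the mean of all tested compounds plus 3 SD, cut at about 5.5% in these data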
DAX1 inh-2: inhibitors of DAX1 repression of SF-1 activated StAR promoter | inhibition, % at 6.8 µM | HEK293T StAR-luciferase reporter, SF-1/DAX-1 repression relief | 370,000 tested, 1.1% active | AID 652010;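 active = inhibition above the mean over all tested compounds plus 3 SD, cut at about 3.6% in these data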;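 also: higher inhibition means more luminescence from relief of DAX-1 repression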
hgDAF-12 ag: hgDAF-12 agonism, primary luciferase screen; HEK293 GAL4-hgDAF12 UAS-luciferase reporter, agonist luminescence; normalized to butyrate control; activation, % at 6.8 µM; 370,000 tested, 1.8% active; AID 687014;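 active = activation above a cutoff set at the mean of all screened compounds plus 3 SD, cut at about 10% in these data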
SMARCA2 act: activators of SMARCA2 function | 370,000 tested, 1% active | activation, % at 9.1 µM | MG213 cells, MMTV-luciferase reporter, dexamethasone, overnight; in the data active = activation above about 7.8%
SMARCA2 conf: SMARCA2 activation, confirmation screen; shares compounds with SMARCA2 act; MG213 cells, MMTV-luciferase with dexamethasone, luminescence, overnight; MG213 cells expressing E1A, Rb sequestered; DMSO wells 0%, reference activator 100%; activation, % at 9.1 µM; 3,500 tested, 30% active;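 active = activation above its plate's cutoff, the mean activation of tested wells plus 3 SD, cut at about 7.9% in these data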
VP16 Luc act: GAL4-VP16 reporter activation counter-screen; shares compounds with SMARCA2 act; HEK293 GAL4-VP16 pG5luc reporter, luciferase luminescence; scaled: DMSO wells 0%, SAHA wells 100%; activation, % at 9.1 µM; 3,500 tested, 41% active; AID 686939;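 active = activation above the solvent-only control well mean plus 3 SD, averaged across control plates, cut at about 5.2% in these data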
Hits are given with their value; n = inactive; x = not tested or not shown. This is a sample that favours compounds with a hit; in the whole collection about 4.8% have one here.

SMILES	ssDAF12 agonist	DAX1 inh-1	hcDAF-12 act	DAX1 inh-2	hgDAF-12 ag	SMARCA2 act	SMARCA2 conf	VP16 Luc act
CC(C)NCC(O)COc1ccc(CC(N)=O)cc1 (configuration not stated)	n	n	n	n	n	n	x	x
Cc1cccc(C(=O)O/N=C(\N)c2ccccn2)c1	n	n	n	n	n	n	x	x
OC(CN(c1ccccc1)c1ccccc1)Cn1cnc2ccccc21 (configuration not stated)	n	n	n	n	n	n	x	x
O=C(CCCCCN1C(=O)CCC1=O)Nc1ccc(Br)cc1F	n	n	n	n	n	n	x	x
COc1ccc(OCC(=O)OC(C)CN2CCOCC2)cc1 (configuration not stated)	n	n	n	n	n	8.8	n	n
CCCCNC(=O)C[C@@H]1C[C@@]2(C(=O)OC)CCCCC=C2N(Cc2ccc(Cl)cc2Cl)C1=O	n	x	n	n	n	n	x	x
O=C1/C(=C/c2ccc(O)cc2)CCc2ccc([N+](=O)[O-])cc21	n	n	n	n	n	n	x	x
CCOC(=O)N1CCN(C(=O)C2CC(c3ccccc3OC)=NO2)CC1 (configuration not stated)	n	n	n	n	n	n	x	x
CCCN1CCN(CCCNC(=O)c2ccc3nc(N4CCCCC4)sc3c2)CC1	n	n	n	4.4	n	13	14	13
COc1ccc(C2CC(c3ccccc3)=NN2S(=O)(=O)c2ccccc2)c(OC)c1 (configuration not stated)	n	n	n	n	n	n	x	x
O=C(c1cc(-c2ccc(Cl)cc2)on1)N1CCCCCC1	n	n	n	n	n	10	8.1	9.2
CN(C)c1ccc(S(=O)(=O)NCC(=O)N2CCN(S(=O)(=O)c3cccc(F)c3)CC2)cc1[N+](=O)[O-]	n	n	n	n	n	n	x	x
CC(CCC(=O)NN)C1CCC2C3CCC4CC(O)CCC4(C)C3CCC12C (configuration not stated)	n	n	n	n	n	n	x	x
O=C(CSc1cccc[n+]1[O-])c1ccccc1Br	n	n	n	n	n	n	x	x
Cc1ccc(/C=C(\NC(=O)c2ccc(C)cc2)c2nc(=S)[nH][nH]2)cc1	n	n	n	n	n	10	n	n
COc1cc(OCc2ccccc2)c2c(CCC(=O)O)cc(=O)oc2c1	n	n	n	n	n	8.5	n	n
COC(=O)C1=C(C)N(c2ccc(C)c(C)c2)/C(=C/c2ccc(O)cc2)C1=O	n	n	n	n	n	n	x	x
O=C(c1cccc(Br)c1)N1CCC(Oc2cccnc2)CC1	n	x	n	n	n	n	x	x
c1ccc(-c2nnc(CN3CCC4(CC3)OCCO4)o2)cc1	n	n	n	n	n	n	x	x
O=C(N/N=C/c1ccsc1)c1ccc2c(c1)OCO2	n	n	n	n	n	n	x	x
O=C(Nc1cccc(-c2nc3ccccc3o2)c1)c1cccnc1	n	n	n	n	n	n	x	x
NNC(=O)c1ccc(Cn2cc(Br)cn2)o1	n	4.5	n	n	n	8.1	n	n
Cc1ccc2nc(-c3ccc(N4C(=O)CC(N5CCN(CCO)CC5)C4=O)cc3)sc2c1 (configuration not stated)	n	n	n	n	n	8.6	n	n
CCNC(=O)NC(=O)C(C)Sc1nc2cc(C(=O)OC)ccc2c(=O)n1-c1ccccc1 (configuration not stated)	n	n	n	n	n	9.4	n	n
Cc1c(Cc2ccccc2)c(=O)oc2c(C)c(OC(C)C(=O)NCC3CCC(C(=O)O)CC3)ccc12 (configuration not stated)	n	n	n	n	n	n	x	x
SMILES	ssDAF12 agonist	DAX1 inh-1	hcDAF-12 act	DAX1 inh-2	hgDAF-12 ag	SMARCA2 act	SMARCA2 conf	VP16 Luc act
CC(C)c1ccc(NC(=O)COC(=O)C2CCCCC2)cc1	n	n	n	n	n	8.4	n	n
O=C(Nc1ccc(-n2cnnn2)cc1)c1cn2ccccc2n1	x	n	x	x	x	x	x	x
Cc1ccc(NC(=O)CN(C)S(=O)(=O)c2cccc3cccnc23)c(C)c1	n	n	n	n	n	n	x	x
O=C(COC(=O)c1ccc(Cl)c(S(=O)(=O)N2CCCCC2)c1)NC1CCCCC1	n	n	n	n	n	15	n	n
O=C(CCc1nnc(CCCc2ccccc2)o1)NCCCC1CCCC1	n	n	n	n	11	9.7	n	6.5
CC(C)OCCCNC(=O)C1CCC(CNS(=O)(=O)c2ccc(Cl)cc2)CC1 (configuration not stated)	n	n	n	n	n	14	n	n
N#C/C(=C\c1ccc([N+](=O)[O-])cc1)c1ccccn1	n	n	n	n	n	10	n	6.7
CCCOC(=O)C(C)Sc1n[nH]c(=O)[nH]c1=O (configuration not stated)	n	n	n	n	n	n	x	x
CCc1ccc(S(=O)(=O)NCCc2cn3cccc(C)c3n2)s1	2.2	n	n	n	n	8.1	n	n
CCOC(=O)c1sc(-c2ccc(F)cc2)cc1N	n	n	n	n	n	n	x	x
COc1ccc(CCNC(=O)c2coc(=O)c(Br)c2)cc1	n	x	n	n	n	29	12	11
CCC(=O)Oc1ccc2oc(=O)cc(C)c2c1	n	n	n	n	n	12.9	n	n
CCOc1ccc(CCN2C(=S)N([C@@H](Cc3ccc(O)cc3)CN3CCC[C@@H]3CN3C(=S)NC[C@@H]3CC(C)C)C[C@@H]2CC(C)C)cc1	n	x	n	n	n	n	x	x
COc1ccc(CCNC(=O)CSc2n[nH]c(N)n2)cc1OC	n	n	n	n	n	n	x	x
CCc1ccc(OCC(=O)NC(=S)Nc2ccc(F)cc2)c(Br)c1	n	n	n	n	n	8.9	n	n
OCCN1CCN(c2ncnc3c2ncn3[C@H]2CN(Cc3ccccc3)C[C@@H](CO)O2)CC1	n	x	n	n	n	n	x	x
COc1ccc(Cn2c(O)c(C=Nc3ccc(OC)cc3)c3ccccc3c2=O)cc1	n	n	n	n	n	n	x	x
Cc1ccc(C(=O)CNc2ccc(Cl)cc2)cc1	n	n	n	n	n	13	12	n
c1ccc2c(c1)CCCN2Cc1nnnn1CC1CCCO1 (configuration not stated)	n	n	n	n	n	n	x	x
COc1cccc(-c2cc(C(=O)N3CCCCC3C)no2)c1 (configuration not stated)	n	n	n	n	n	12	n	12
O=C(CSc1nnc(-c2ccco2)o1)c1ccccc1Cl	n	n	n	n	n	9.3	n	n
O=C(c1ccc(Cl)cc1)C1CCN(Cc2ccccc2)CC1	n	n	n	n	n	8.2	n	n
C/C(=N\NC(=O)c1cnccn1)c1ccc([N+](=O)[O-])cc1	n	n	n	n	n	9.6	n	n

From PubChem BioAssay
